Results reported in PubChem BioAssay (NCATS).
Records with an inconclusive call do not appear. Activity calls are given as the source filed them. The call rests on the fitted dose curve; in most records, active means well fitted inhibition curve with a large enough effect; inconclusive means small, poorly fitted or top-dose-only effect; inactive means flat fitted curve, though single readings scatter.

Legend:
TAB109 = test: qHTS profiling for inhibitors of Plasmodium falciparum proliferation (AID 504749);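 further: 0% = DMSO vehicle and full inhibition = artemisinin control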; conditions: P. falciparum in erythrocytes, SYBR Green DNA, 72 h; series mostly up to 28.7 µM
How it was run: (§1)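 Parasite proliferation within erythrocytes, 72 h exposure. Endpoint: SYBR Green I fluorescence after overnight lysis at room temperature. Controls: 0.29 uM artemisinin, DMSO.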

TAB113 = test: as above; conditions: P. falciparum in erythrocytes, SYBR Green DNA, 72 h; series mostly up to 28.7 µM
How it was run: as §1

TAB165 = test: as above; conditions: P. falciparum in erythrocytes, SYBR Green DNA, 72 h; series mostly up to 28.7 µM
How it was run: as §1

W2 = test: as above; conditions: P. falciparum in erythrocytes, SYBR Green DNA, 72 h; series mostly up to 28.7 µM
How it was run: as §1

CRL-7250 = normal cell line; test: Cytotoxic Profiling of Annotated Libraries Using Quantitative High-Throughput Screening (AID 1296008); conditions: Five cell lines viability, CellTiter-Glo ATP luminescence, 48-72 h; stronger effect = lower value; on max response: on the % scale 0 is the no-effect control and ±100 the full control effect
How it was run: (§2)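 Compounds were pin-transferred onto cells and incubated 48 or 72 hr at 37 degree Celsius, 95% humidity. CellTiter-Glo was added, plates sat 10 min at room temperature, then ATP-coupled luminescence was imaged as the viability read-out.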

HEK293 = test: as above; conditions: Five cell lines viability, CellTiter-Glo ATP luminescence, 48-72 h; stronger effect = lower value
How it was run: as §2

HaCat = test: as above; conditions: Five cell lines viability, CellTiter-Glo ATP luminescence, 48-72 h; stronger effect = lower value
How it was run: as §2

KB-3-1 = test: as above; conditions: Five cell lines viability, CellTiter-Glo ATP luminescence, 48-72 h, stronger effect = lower value
How it was run: as §2

NIH3T3 = test: as above; conditions: Five cell lines viability, CellTiter-Glo ATP luminescence, 48-72 h; stronger effect = lower value
How it was run: as §2
Further: nearly all actives have a fitted effect of over 60% in size.

Cc1ccccc1N=Nc1ccc(N=Nc2c(O)ccc3ccccc23)c(C)c1
inactive: Potency (TAB109) | Potency (TAB113) | Potency (TAB165) | Potency (W2) | max response (CRL-7250) -16.7% | outcome (HEK293) | max response (HaCat) 0.728% | max response (KB-3-1) 9.66% | max response (NIH3T3) 0.522%

CCCCCCCCCCCCCCCCN
inactive: Potency (TAB109) | Potency (TAB165) | Potency (W2) | max response (CRL-7250) -3.5% | outcome (HEK293) | max response (HaCat) -13.8% | max response (KB-3-1) 5.46% | max response (NIH3T3) -1.53%

CCN(CC)CCc1nc(-c2ccccc2)no1
inactive: Potency (TAB109) | Potency (TAB113) | Potency (TAB165) | Potency (W2) | max response (CRL-7250) 3.52% | max response (HEK293) -5.93% | max response (HaCat) 4.68% | max response (KB-3-1) 7.98% | max response (NIH3T3) 1.98%

NC(=O)CCCCC1CCSS1 (configuration not stated)
inactive: Potency (TAB109) | Potency (TAB113) | Potency (W2) | max response (CRL-7250) -9.01% | max response (HEK293) 2.03% | max response (HaCat) -1.45% | max response (KB-3-1) -12.5% | max response (NIH3T3) -6.71%

CC(=O)Nc1ccc(C(=O)O)cc1
inactive: Potency (TAB109) | Potency (TAB113) | Potency (TAB165) | Potency (W2) | max response (CRL-7250) -0.409% | outcome (HEK293) | max response (HaCat) 3.25% | max response (KB-3-1) -6.78% | max response (NIH3T3) -2.27%

CC(C)CCOC(=O)c1ccc(N(C)C)cc1
inactive: Potency (TAB109) | Potency (TAB113) | Potency (TAB165) | Potency (W2) | max response (CRL-7250) -21% | max response (HEK293) -23.8% | max response (HaCat) -5.98% | max response (KB-3-1) 11.7% | max response (NIH3T3) -25.1%

CC(C)CCCC(C)CCCC(C)CCCCC(C)CCCC(C)CCCC(C)C (configuration not stated)
inactive: Potency (TAB109) | Potency (TAB113) | Potency (TAB165) | Potency (W2) | outcome (CRL-7250) | max response (HEK293) -6.17% | max response (HaCat) -19.8% | max response (KB-3-1) 12.8% | max response (NIH3T3) -1.47%

O=C(CCBr)N1CCN(C(=O)CCBr)CC1
inactive: Potency (TAB109) | Potency (TAB113) | Potency (TAB165) | Potency (W2) | max response (CRL-7250) -5.81% | max response (HEK293) 0.232% | max response (HaCat) -10.3% | max response (KB-3-1) -5.88% | outcome (NIH3T3)

C[N+](C)(C)CC[N+]1(C)Cc2c(Cl)c(Cl)c(Cl)c(Cl)c2C1
inactive: Potency (TAB109) | Potency (TAB113) | Potency (TAB165) | Potency (W2) | max response (CRL-7250) -7.06% | outcome (HEK293) | max response (HaCat) -6.5% | max response (KB-3-1) 9.08% | max response (NIH3T3) 3.9%

NC(=O)NS(=O)(=O)c1ccc(N)cc1
inactive: Potency (TAB109) | Potency (TAB113) | Potency (TAB165) | Potency (W2) | max response (CRL-7250) -2.79% | max response (HEK293) -4.98% | max response (HaCat) 2.87% | max response (KB-3-1) 0.448% | outcome (NIH3T3)

CC(=O)Nc1ccc(OCCOCCOc2ccc(NC(C)=O)cc2)cc1
inactive: Potency (TAB109) | Potency (TAB113) | Potency (TAB165) | Potency (W2) | max response (CRL-7250) 0.416% | outcome (HEK293) | max response (HaCat) 3.25% | max response (KB-3-1) -2.03% | max response (NIH3T3) 4.13%

O=C(Cn1ccnc1[N+](=O)[O-])NCCO
inactive: Potency (TAB109) | Potency (TAB113) | Potency (TAB165) | Potency (W2) | max response (CRL-7250) 1.72% | outcome (HEK293) | max response (HaCat) 0.0021% | max response (KB-3-1) 0.623% | max response (NIH3T3) 4.22%

O=C(CN1CCNCC1)NC1CCCCC1
inactive: Potency (TAB109) | Potency (TAB113) | Potency (TAB165) | Potency (W2) | max response (CRL-7250) -5.07% | max response (HEK293) -4.92% | max response (HaCat) 0.716% | max response (KB-3-1) 2.43% | outcome (NIH3T3) inactive; activator

CNCc1ccccc1
inactive: Potency (TAB109) | Potency (TAB113) | Potency (TAB165) | Potency (W2) | max response (CRL-7250) 4.71% | outcome (HEK293) | max response (HaCat) -18.5% | max response (KB-3-1) -4.93% | max response (NIH3T3) 1.15%

CCCOC(=O)c1ccc(N)cc1
inactive: Potency (TAB109) | Potency (TAB113) | Potency (TAB165) | Potency (W2) | outcome (CRL-7250) | outcome (HEK293) | max response (HaCat) -1.1% | max response (KB-3-1) 1.99% | max response (NIH3T3) -2.69%

Cc1c(C)c2c(c(C)c1OC(=O)c1cccnc1)CC[C@@](C)(CCC[C@H](C)CCC[C@H](C)CCCC(C)C)O2
inactive: Potency (TAB109) | Potency (TAB113) | Potency (TAB165) | Potency (W2) | outcome (CRL-7250) | max response (HEK293) -1.31% | max response (HaCat) 0.9% | max response (KB-3-1) 1.29% | outcome (NIH3T3)

CN(C(=O)c1c(O)c2ccccc2n(C)c1=O)c1ccccc1
inactive: Potency (TAB109) | Potency (TAB165) | Potency (W2) | max response (CRL-7250) 0.215% | max response (HEK293) -2.97% | max response (HaCat) -1.18% | max response (KB-3-1) 9.88% | outcome (NIH3T3)

NS(=O)(=O)c1cc(-c2nn[nH]n2)c(NCc2cccs2)cc1Cl
inactive: Potency (TAB109) | Potency (TAB113) | Potency (TAB165) | Potency (W2) | max response (CRL-7250) 1.54% | outcome (HEK293) | max response (HaCat) -8.31% | max response (KB-3-1) -9.88% | max response (NIH3T3) -0.0304%

C[C@@H](N)C(=O)O
inactive: Potency (TAB109) | Potency (TAB113) | Potency (TAB165) | Potency (W2) | max response (CRL-7250) 0.494% | outcome (HEK293) | max response (HaCat) -6.96% | max response (KB-3-1) -23.1% | max response (NIH3T3) -0.0264%

CCCCC1(COC(=O)CCC(=O)O)C(=O)N(c2ccccc2)N(c2ccccc2)C1=O
inactive: Potency (TAB109) | Potency (TAB113) | Potency (TAB165) | Potency (W2) | outcome (CRL-7250) | max response (HEK293) -6.41% | max response (HaCat) -4.26% | max response (KB-3-1) 2.02% | outcome (NIH3T3)
